Measurements published in the supplement of paper PMC3545927.
This is one part of the list. How many sequences the whole screen found active is unknown.

Biological target: furin, P09958
Assay: furin cleavage Z-score vs untreated control; higher = more cleavage, active = 3.5 or more, inactive = 1 or less, 8 variable residues between constant flanks
Method in brief: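 Peptides 8 residues long, fused to a cDNA oligonucleotide, were fixed to magnetic beads by the N-terminus and exposed to purified furin. The 0.01 ml reactions contained 50 mM HEPES pH 7.5 with CaCl2 and NaCl at 1:10 enzyme:substrate and ran 7.5, 15 or 30 min. For the cleavage Z-score, log counts of sequenced released DNA were compared with furin-free reactions, lowess-adjusted and scaled by median absolute deviation.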

Chain of furin, P09958 (P09958 whole entry): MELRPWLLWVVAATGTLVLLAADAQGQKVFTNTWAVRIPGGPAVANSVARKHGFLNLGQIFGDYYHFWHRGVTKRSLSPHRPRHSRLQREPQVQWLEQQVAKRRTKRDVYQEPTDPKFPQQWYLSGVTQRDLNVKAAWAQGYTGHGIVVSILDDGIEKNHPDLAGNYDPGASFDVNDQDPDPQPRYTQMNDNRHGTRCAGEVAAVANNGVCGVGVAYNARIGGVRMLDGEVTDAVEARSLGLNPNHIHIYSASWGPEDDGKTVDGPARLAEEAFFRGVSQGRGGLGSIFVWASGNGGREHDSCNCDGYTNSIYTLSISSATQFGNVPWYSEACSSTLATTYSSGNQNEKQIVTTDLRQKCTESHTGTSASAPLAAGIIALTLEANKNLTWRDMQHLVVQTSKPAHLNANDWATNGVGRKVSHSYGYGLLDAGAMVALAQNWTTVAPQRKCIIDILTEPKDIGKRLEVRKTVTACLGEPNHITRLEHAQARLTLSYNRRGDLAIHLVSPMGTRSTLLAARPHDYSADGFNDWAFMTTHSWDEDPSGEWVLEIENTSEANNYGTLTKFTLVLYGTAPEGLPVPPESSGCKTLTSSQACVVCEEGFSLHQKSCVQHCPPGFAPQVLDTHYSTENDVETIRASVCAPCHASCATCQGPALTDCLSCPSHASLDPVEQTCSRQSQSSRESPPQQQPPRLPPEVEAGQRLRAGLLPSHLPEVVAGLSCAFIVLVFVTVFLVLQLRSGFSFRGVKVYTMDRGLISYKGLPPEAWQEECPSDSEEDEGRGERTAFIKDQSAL

Sequence | furin cleavage Z-score (7.5 min) | furin cleavage Z-score (15 min) | furin cleavage Z-score (30 min)
CAVYNHLTPLAGNASASA [HC635] | -0.863 (inactive) | 0.0646 (inactive) | -0.69 (inactive)
CAEEPCHRPSAGNASASA [HC2332] | 0.704 (inactive) | 0.583 (inactive) | -1.24 (inactive)
CARVARSGRDAGNASASA [FS-3115] | 2.88 | 2.99 | 4.3 (active)
CAFLKRSGRDAGNASASA [FS-1324] | 4.93 (active) | 3.96 (active) | 4.12 (active)
CARVWRDSFLAGNASASA [FS-2407] | -0.29 (inactive) | 1.62 | 0.504 (inactive)
CAKLKRSHELAGNASASA [FS-2868] | 0.465 (inactive) | 2.2 | 1.3
CARVARSRELAGNASASA [FS-1842] | 4.74 (active) | 5.44 (active) | 7.45 (active)
CARVARLLSAAGNASASA [FS-3114] | -1.2 (inactive) | 0.294 (inactive) | -1.59 (inactive)
CATPAETTVRAGNASASA [HC926] | -0.713 (inactive) | 1.4 | -0.157 (inactive)
CAGALVAFKIAGNASASA [HC1091] | -1.03 (inactive) | -0.999 (inactive) | -1.45 (inactive)
CAMGSSYGFQAGNASASA [HC1464] | 0.332 (inactive) | -0.28 (inactive) | -0.392 (inactive)
CAEHVRKLRSAGNASASA [FS-990] | 9.51 (active) | 9.45 (active) | 7.69 (active)
CASYFRKKRSAGNASASA [FS-1288] | 10.9 (active) | 10.4 (active) | 8.85 (active)
CAEHFRKKRSAGNASASA [FS-1450] | 13.1 (active) | 12 (active) | 10.4 (active)
